Screens: PubChem BioAssay, National Center for Advancing Translational Sciences (NCATS)
Giardia FBPA inh: Giardia lamblia aldolase inhibition. actives 0.71% (n = 290,000). A8B2U2. Potency, µM (top dose mostly 59.6 µM), for the others: at the top dose activity, negative = inhibition, most hits filed as inhibitors. purified Giardia FBPA; further: potency means the concentration at half of the fitted maximal effect; nearly all actives have a fitted effect of over 55% in size
Target sequence (A8B2U2 whole entry, looked up): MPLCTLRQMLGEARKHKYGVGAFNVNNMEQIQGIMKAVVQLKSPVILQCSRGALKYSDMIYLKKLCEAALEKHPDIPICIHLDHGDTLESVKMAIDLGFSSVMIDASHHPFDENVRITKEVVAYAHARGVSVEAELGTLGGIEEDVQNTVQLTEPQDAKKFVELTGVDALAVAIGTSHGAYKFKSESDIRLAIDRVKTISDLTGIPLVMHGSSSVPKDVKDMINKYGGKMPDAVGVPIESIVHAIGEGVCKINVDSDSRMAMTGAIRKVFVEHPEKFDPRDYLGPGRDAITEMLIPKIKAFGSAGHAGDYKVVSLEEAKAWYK
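Giardia FBPA (40 nM reagent) was preincubated 10 min at RT with compound (up to 57.5 uM final), then substrate plus GAPDH/TPI/NAD/arsenate coupling system with diaphorase/resazurin was added; resorufin fluorescence (525/598 nm) was read after 20 min.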
Pf growth 96h: P. falciparum growth inhibition at 96 hours; P. falciparum luciferase reporter growth, 96 h; Potency, µM (series often up to 28.7 µM), for the others: top-dose activity change, negative = inhibition, actives largely listed as inhibitors; actives 6.9% (n = 320,000); AID 504834; further: potency means the concentration at half of the fitted maximal effect
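Delayed-death screen, second-generation endpoint: infected erythrocytes, 2% hematocrit, 0.05% parasitemia final; 96 hours at 37 C, 5% CO2; luciferase detection reagent; luminescence decrease equals reduced growth.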
Pf growth 48h: inhibits P. falciparum growth in the first generation, 48 h; Potency, µM (series often up to 28.7 µM), for inactives: at the top dose activity change, negative = inhibition, usual class: inhibitors; actives 5.9% (n = 310,000); AID 504832; P. falciparum luciferase growth in erythrocytes, 48 h; further: potency means the concentration at half of the fitted maximal effect
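Erythrocytes infected with P. falciparum carrying an integrated firefly luciferase reporter (2% hematocrit, 0.1% parasitemia final) were exposed to compounds in RPMI 1640 with 0.5% Albumax at 37 C, 5% CO2. Growth inhibition was scored as reduced luminescence.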
HCMV inh: human cytomegalovirus inhibition; actives 4.5% (n = 410,000); activity change, negative = inhibition, % at 57.5 µM; HFF cells, HCMV-luciferase reporter, 72 h; hits give low values; in the data active means activity change below about -60%; inconclusive means no clear call, values can overlap the other calls; inactive means above about -39%
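Two compound doses tested in HFFs infected with HCMV-luciferase, MOI 1 PFU/cell, 72 h at 37C. Lysate luminescence read with OneGlo; data normalized against buffer-only and 10uM Salinomycin inhibitor controls.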
Sm TGR inh: inhibitors of Schistosoma mansoni thioredoxin glutathione reductase | purified TGR, DTNB reduction, TNB absorbance 405 nm | Potency, µM (top dose mostly 114 µM), inactives show at the top dose activity change, negative = inhibition, actives largely listed as inhibitors | actives 3% (n = 360,000) | Q962Y6 | AID 485364; further: potency means the concentration at half of the fitted maximal effect; nearly all actives have a fitted effect of over 60% in size
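First, TGR (20 nM dispensed) and NADPH were mixed with compound. Second, a 15 min room-temperature incubation followed. Third, further NADPH and then DTNB were added to start the reaction. Finally, TNB absorbance was monitored kinetically.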
* marks the source's active call; other numbers are inactive results; ? = inconclusive; . = no result shown; [ ] = remark or other dose. Rows were chosen to be rich in hits. Some 14% of all compounds tested hit in one or more screens of this group. Unless noted, the call rests on the fitted dose curve; in most records, active means well fitted curve in the direction sought with a large enough effect; inconclusive means small, poorly fitted or top-dose-only effect, or another doubt; inactive means no such curve, though single readings can be large; an effect the other way counts as inactive or inconclusive. On the % scale 0 is the no-effect control and ±100 the full control effect.

SMILES	Giardia FBPA inh	Pf growth 96h	Pf growth 48h	HCMV inh	Sm TGR inh
Cc1cc(Cl)ccc1NC(=O)CCC(=O)N/N=C/c1cccnc1	.	?	5.8%	-67.7*	?
Cc1ccccc1S(=O)Cc1ccc(C(=O)N2CCN(C3CCCCC3)CC2)o1 (centres undefined)	.	.	.	-31.7	.
Cc1ccc(C)c(Nc2nc3c(S(=O)(=O)c4ccc(Br)cc4)nnn3c3ccsc23)c1	.	.	.	-95.1*	-3.6%
Cn1c(=O)c(Oc2ccc(Cl)cc2)c(O)c2ccccc21	-3.9%	-7.9%	13.8%	-8.3	0.0%
NC(=O)c1ncn(C2OC(CO)C(O)C2O)n1 (centres undefined)	0.1%	12µM*	?	.	.
CCc1ccc(N2C(=O)CN(Cc3cc(OC)c(OC)c(OC)c3)C2=S)cc1	7.7%	-19.5%	4.4%	-2.8	-8.8%
CCCc1cc(=O)n2[nH]c(NC(=O)c3ccccc3Cl)nc2n1	.	.	.	13.2	3.1%
CC(C(=O)N1CCCC1)N(C)CC(=O)Nc1cccc(F)c1 (centres undefined)	.	?	8.2%	?	8.91µM*
Cc1cc(-c2ccco2)n(CC(=O)NCc2ccco2)n1	-3.4%	?	.	-24.1	39.8µM*
CCn1cc(S(=O)(=O)c2cccc(Cl)c2)c(=O)c2cc(F)c(N3CCN(c4ccccc4)CC3)cc21	.	.	.	?	-0.4%
OCCC1CN(CC#Cc2ccccc2)CCN1Cc1ccccc1F (centres undefined)	3.4%	11.7µM*	-11.2%	-19.4	20µM*
Cc1ccc(CNC(=O)C(=O)NCC(c2cccs2)S(=O)(=O)c2cccs2)cc1 (centres undefined)	.	.	.	0.8	22.4µM*
O=C(NC(Cc1ccccc1)C(=O)O)C1CCN(S(=O)(=O)c2ccccc2C(F)(F)F)CC1 (centres undefined)	?	63.6%	31.8%	37.8	-11.0%
Fc1ccc(NCc2ccccc2F)cc1Cl	.	67.7%	37.2%	-2.2	-17.4%
C#CCOCCOCCOCCNc1nc(N2CCN(C(=O)[C@H]([C@@H](C)CC)n3cc(CCCCN)nn3)CC2)nc(N2CCN(C(=O)[C@H](C)n3cc(CCCN=C(N)N)nn3)CC2)n1	.	3.5%	?	-12.9	3.0%
CN(Cc1cccc2cnccc12)C(=O)c1cc(COc2ccc(F)cc2F)on1	13.7%	3.3%	?	-60.1*	-3.9%
COc1ccc(NS(=O)(=O)c2ccc(NC(=S)NC(=O)c3cccnc3)cc2)nn1	-12.8%	17.5%	-0.9%	-16.8	?
CCCCCC(=O)N1CC2(CC(c3cccc(NC(=O)COc4ccc(Cl)cc4)c3)=NO2)C[C@@H]1C(N)=O (some centres undefined)	3.0%	13.1µM*	10.4µM*	-17.2	1.4%
CCOC(=O)c1cccc(NC(=O)CSc2nnc(C)n2CC2CCCO2)c1 (centres undefined)	.	37.3%	-6.9%	2.8	6.4%
O=c1[nH][nH]c2c1C(c1ccc(Cl)c(Cl)c1)OC(CCc1ccccc1)C2 (centres undefined)	.	.	.	-39.1	.
Cc1cc2ncn(-c3ncnc4sc5c(c34)CCCC5)c2cc1C	15.4%	.	7.9%	-34.0	3.4%
CCN(Cc1nc2ccccc2c(=O)[nH]1)Cc1cc(=O)oc2cc(OC)ccc12	-26.6%	.	?	11.5	-15.1%
COC(=O)c1ccc(CN(c2ccc(C(=O)O)c(O)c2)S(=O)(=O)c2ccc(Cl)c([N+](=O)[O-])c2)cc1	-1.7%	-16.7%	-18.3%	6.7	-30.2%
CCc1ccc(/C(C)=N\Nc2ccc([N+](=O)[O-])cc2)cc1	-6.4%	4.15µM*	31.2%	8.7	-0.1%
COc1cc(C2CC(=O)Oc3cc(C)c(Cl)cc32)cc(OC)c1OC (centres undefined)	-14.7%[89.2 µM]	.	.	.	.
SMILES	Giardia FBPA inh	Pf growth 96h	Pf growth 48h	HCMV inh	Sm TGR inh
CC(C)C(c1nnnn1CCc1ccccc1)N1CCC(C(N)=O)CC1 (centres undefined)	-3.9%	28.5%	11.5%	0.8	-27.3%
CCOc1ccccc1CN1CCNC(=O)C1CC(=O)NC1CCCCCCC1 (centres undefined)	.	.	.	-62.1*	.
CN1CCN(c2ccc(/C=C3\C(=O)NC(=S)N(c4cccc(Br)c4)C3=O)o2)CC1	-8.0%	-10.5%	-20.3%	31.1	-5.2%
O=[N+]([O-])c1ccc(NN=C(Oc2ccccc2)c2ccc([N+](=O)[O-])cc2)cc1	.	.	.	-70.4*	.
CSCC[C@H](NC(=O)[C@H](Cc1ccccc1)NC[C@@H](NC[C@@H](N)CS)C(C)C)C(=O)O	0.2%	.	.	.	.
CCOC(=O)C1CCN(S(=O)(=O)c2cc(Br)cc3c2N(C(C)=O)C(C)C3)CC1 (centres undefined)	6.2%	?	8.28µM*	20.1	-2.3%
Cc1ccc(C)n1C1C(=O)N(Cc2ccc(C(C)C)cc2)c2ccc(F)cc21 (centres undefined)	.	.	.	26.9	.
c1ccc(Cn2nnc(CNc3ccccc3)c2-c2c(CNc3ccccc3)nnn2Cc2ccccc2)cc1	5.0%	1.85µM*	2.62µM*	.	6.5%
COC(=O)C1=C(O)/C(=C/c2ccc(OCC(=O)Nc3ccc(OC)cc3)cc2)N=C1C	.	.	.	13.2	.
CN(C)c1nc(NC(C)(C)C)nc(NC(C)(C)C)n1	6.5%	33.2%	14.7µM*	?	9.1%
COc1ccc(C2CC(c3ccccc3)Oc3c(C)ccc(C(C)C)c32)cc1 (centres undefined)	0.2%	.	.	.	.
CN(C)c1ccc(/C=C/[N+](=O)[O-])cc1	5.0%	-0.3%	19.2%	4.3	-1.2%
Cc1cc(C)cc(NC(=O)Cn2nnc(C(=O)NCc3ccc4c(c3)OCO4)c2N)c1	0.1%	0.104µM*	32.0%	-21.2	1.5%
COc1ccc(CN2CC(=O)N(c3ccc(C)c(C)c3)C2=S)cc1OC	0.8%	6.1%	?	48.5	-10.1%
O=C(NC1CCCCC1)c1c(O)nc2sccn2c1=O	.	10.4µM*	10.4µM*	-17.7	5.6%
COc1cc2c(oc(=O)c3cc(C)cc(OC)c32)c2c(C3OC(C)C(O)C(C)(O)C3O)ccc(O)c12 (centres undefined)	.	.	.	-68.7*	.
CCOc1ccc(C2C(C#N)=C(N)SC(N)=C2C#N)cc1OCC	-25.9%	1.8%	?	61.4	34.1%
CCn1cc(/C=C(\NC(=O)c2cc(OC)c(OC)c(OC)c2)C(=O)NCCCn2ccnc2)c2ccccc21	.	.	.	-104.5*	4.6%
COC(=O)N1C2=C(c3ccccc3[C@@H]1CC(=O)Nc1ccc3cc4ccccc4cc3c1)[C@@H]1C(=O)N(c3ccccc3)C(=O)[C@@H]1[C@H](C)C2	-3.5%[12.9 µM]	.	.	.	.
Cc1cccc(Cn2c(=O)n(-c3ccccc3C)c(=O)c3c2c2cc(C)ccc2n3C)c1	.	.	.	11.6	4.0%
Cc1ccc(C(=O)N2CC3(C(C)C)CN(C(=O)c4ccc(C)cc4)CC(C(C)C)(C2)C3=O)cc1	4.0%	9.28µM*	.	-32.6	-17.6%
COc1cccc(CN2CCNC(=O)C2CC(=O)NCCn2nc(C)cc2C)c1OC (centres undefined)	-20.3%	?	-3.1%	-11.0	?
CCOc1ccc(-n2c(C)c(C(C)=O)c3cc(OCC(N)=O)ccc32)cc1	-7.4%	0.1%	13.1µM*	-3.2	12.7%
Cc1cc(C)c2nc(NC(=O)c3ccc4c(=O)n5c(nc4c3)CCCCC5)sc2c1	0.0%	?	-7.1%	-71.5*	-7.9%
Cc1ccc(-n2c(N)c(C(=O)Nc3c(C)n(C)n(-c4ccccc4)c3=O)c3nc4ccccc4nc32)cc1	-3.0%	?	9.28µM*	?	0.4%
CCN=C1NN=C(c2cc(C)n(CCc3ccccc3)c2C)CS1	-27.1%	?	?	55.7	?
